Experimental data from PubChem BioAssay (EPA / NIEHS).
Records with an inconclusive call do not appear. A structure can be active in one record and inactive in another. Activity calls are given as the source filed them. Rule for the calls, unless noted: active = hit-call score of the fitted dose curve at least 0.9, where 1 is the maximum; inactive = score below 0.9.

Assays:
[1] = molecular target: human RAR-related Orphan Receptor gamma (RORg), RORC (gene 6097) (UniProt P51449); experiment: ATG_RORg_TRANS: Attagene TRANS-FACTORIAL HepG2 Assay for human RAR-related Orphan Receptor gamma (RORg) (AID 2283011; active = hit-call score of the fitted dose curve at least 0.9, where 1 is the maximum)
In short: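 Reporter transcripts from a transfected RORg-GAL4 chimera in HepG2 cells were quantified 24 h after dosing by RT-PCR, 6-FAM labelling, HpaI digestion and capillary electrophoresis; increases over DMSO baseline were fitted.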

[2] = molecular target: Retinoic acid receptor RXR-alpha (Homo sapiens) (UniProt P19793); experiment: ATG_RXRa_TRANS: Attagene TRANS-FACTORIAL HepG2 Assay for human Retinoid X Receptor alpha (RXRa) (AID 2283012; active = hit-call score of the fitted dose curve at least 0.9, where 1 is the maximum)
In short: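 HepG2 cells transiently transfected with GAL4-UAS reporter units and chimeric RXRa-Gal4 protein, treated 24 h. Reporter mRNA measured by RT-PCR, fluorescent labelling, HpaI digestion and capillary electrophoresis. Induction fitted against DMSO.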

[3] = molecular target: human Retinoid X Receptor beta (RXRb), RXRB (gene 6257) (UniProt P28702); experiment: ATG_RXRb_TRANS: Attagene TRANS-FACTORIAL HepG2 Assay for human Retinoid X Receptor beta (RXRb) (AID 2283013; active = hit-call score of the fitted dose curve at least 0.9, where 1 is the maximum)
In short: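 HepG2 cells were transiently transfected with multiplexed GAL4-UAS reporters and a chimeric RXRb-Gal4 construct, then exposed for 24 h. Reporter mRNA was quantified by RT-PCR, FAM labeling, HpaI digestion and capillary electrophoresis; gain of signal was scored against DMSO.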

[4] = read-out: E-selectin (Homo sapiens) (UniProt P16581); experiment: BSK_3C_Eselectin: BioMAP Diversity Plus: 3C Assay for Eselectin Biomarker Activity (AID 2283015); details: primary human endothelial cells (HUVEC); actives raise or lower the signal
In short: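 E-selectin ELISA readout, fitted bidirectionally relative to DMSO, taken 24 h post-dosing in HUVEC cultures of the 3C system. Overt cytotoxicity tracked with sulforhodamine B staining of parallel wells.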

[5] = read-out: Interleukin-1 alpha (IL1a), IL1A (gene 3552); experiment: BSK_BE3C_IL1a: BioMAP Diversity Plus: BE3C Assay for Interleukin-1 alpha (IL1a) Biomarker Activity (AID 2283016); details: primary human bronchial epithelial cells; actives raise or lower the signal
In short: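 Human primary bronchial epithelial cells, 24 h chemical exposure; IL-1a quantified by ELISA, fitted bidirectionally against DMSO. Cytotoxicity assessed in parallel by SRB total-protein staining at the time of measurement.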

[6] = read-out: Monocyte Chemoattractant Protein-1 (MCP1), CCL2 (gene 6347); experiment: BSK_4H_MCP1: BioMAP Diversity Plus: 4H Assay for Monocyte Chemoattractant Protein-1 (MCP1) Biomarker Activity (AID 2283018); details: primary human endothelial cells (HUVEC); actives raise or lower the signal
In short: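 Human umbilical vein endothelial cells (4H system) exposed to chemicals for 24 h in 96-well format. MCP-1 measured by ELISA; bidirectional fitting against DMSO, with SRB total-protein staining in parallel cultures for cytotoxicity.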

[7] = read-out: Human Leukocyte Antigen - DR isotype (HLADR), HLA-DRA (gene 3122); experiment: BSK_3C_HLADR: BioMAP Diversity Plus: 3C Assay for Human Leukocyte Antigen - DR isotype (HLADR) Biomarker Activity (AID 2283019); details: primary human endothelial cells (HUVEC); actives raise or lower the signal
In short: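 Bidirectional fitting against DMSO was applied to the HLA-DR ELISA signal from human umbilical vein endothelial cells, 24 h post-dose. Cytotoxicity came from parallel SRB total-protein staining; 3C proliferation was counted by SRB at 48 h.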

[8] = read-out: Interleukin-8 (IL8), CXCL8 (gene 3576); experiment: BSK_3C_IL8: BioMAP Diversity Plus: 3C Assay for Interleukin-8 (IL8) Biomarker Activity (AID 2283020); details: primary human endothelial cells (HUVEC); actives raise or lower the signal
In short: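 Primary human umbilical vein endothelial cells were dosed for 24 h. IL-8 was quantified by ELISA and fitted bidirectionally against DMSO. Cytotoxicity was assessed in parallel cultures by SRB staining at 560 nm.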

[9] = read-out: Monokine induced gamma interferon (MIG), CXCL9 (gene 4283); experiment: BSK_3C_MIG: BioMAP Diversity Plus: 3C Assay for Monokine induced gamma interferon (MIG) Biomarker Activity (AID 2283021); details: primary human endothelial cells (HUVEC); actives raise or lower the signal
In short: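 HUVEC primary endothelial cultures dosed with chemical; MIG quantified by ELISA at 24 h. Data fitted bidirectionally against DMSO control, with parallel SRB total-protein staining for cytotoxicity.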

[10] = BSK_3C_SRB: Viability Assessment in the BioMAP Diversity Plus: 3C Assay (AID 2283023); details: primary human endothelial cells (HUVEC);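 note: fitted both ways against DMSO so a hit may be signal rise or drop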
In short: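 Cytotoxicity readout in parallel HUVEC 3C cultures: after 24 h compound exposure, cells fixed with 10% TCA, stained with 0.1% SRB and read at 560 nm. Gain or loss relative to DMSO fitted.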

[11] = read-out: Matrix Metallopeptidase 1 (MMP1), MMP1 (gene 4312); experiment: BSK_BE3C_MMP1: BioMAP Diversity Plus: BE3C Assay for Matrix Metallopeptidase 1 (MMP1) Biomarker Activity (AID 2283024); details: primary human bronchial epithelial cells; actives raise or lower the signal
In short: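 Human primary bronchial epithelial cells (BE3C system) dosed for 24 h; MMP-1 quantified by ELISA. Bidirectional fit against DMSO; cytotoxicity tracked in parallel cultures by SRB total-protein staining.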

[12] = read-out: Pselectin, SELP (gene 6403); experiment: BSK_4H_Pselectin: BioMAP Diversity Plus: 4H Assay for Pselectin Biomarker Activity (AID 2283026); details: primary human endothelial cells (HUVEC); actives raise or lower the signal
In short: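 Primary human umbilical vein endothelial cells were treated 24 h, and cell-surface P-selectin was then quantified by ELISA. Bidirectional fit versus DMSO; cytotoxicity checked in parallel cultures by SRB total-protein staining.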

[13] = BSK_4H_SRB: Viability Assessment in the BioMAP Diversity Plus: 4H Assay (AID 2283027); details: primary human endothelial cells (HUVEC);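 note: cells exposed to compound for 24 h before staining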
In short: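 Human umbilical vein endothelial cells, 24 h after chemical dosing; total protein measured by 0.1% sulforhodamine B staining after 10% TCA fixation, read at 560 nm. Bidirectional fitting against DMSO.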

[14] = read-out: Thrombomodulin, THBD (gene 7056); experiment: BSK_3C_Thrombomodulin: BioMAP Diversity Plus: 3C Assay for Thrombomodulin Biomarker Activity (AID 2283029); details: primary human endothelial cells (HUVEC); actives raise or lower the signal
In short: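 Human umbilical vein endothelial cells were exposed to chemicals for 24 h; cell-surface thrombomodulin quantified by ELISA, with bidirectional fitting against DMSO baseline.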

[15] = molecular target: human RAR-related Orphan Receptor beta (RORb), RORB (gene 6096) (UniProt Q92753); experiment: ATG_RORb_TRANS: Attagene TRANS-FACTORIAL HepG2 Assay for human RAR-related Orphan Receptor beta (RORb) (AID 2283010; active = hit-call score of the fitted dose curve at least 0.9, where 1 is the maximum)
In short: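 HepG2 cells transiently transfected with GAL4-UAS reporter units expressing chimeric NR-Gal4 protein; reporter mRNA measured 24 h after dosing by RT-PCR, 6-FAM labelling and capillary electrophoresis. Gain-of-signal fitted relative to DMSO baseline.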

[16] = molecular target: human Vitamin D Receptor (VDR), VDR (gene 7421) (UniProt P11473); experiment: ATG_VDR_TRANS: Attagene TRANS-FACTORIAL HepG2 Assay for human Vitamin D Receptor (VDR) (AID 2283022; active = hit-call score of the fitted dose curve at least 0.9, where 1 is the maximum)
In short: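 Transactivation by an exogenous VDR-Gal4 chimera in transiently transfected HepG2 cells was measured as reporter transcript level 24 hours after chemical treatment. RT-PCR products were analysed by capillary electrophoresis and fitted in the positive direction relative to DMSO.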

[17] = molecular target: human Thyroid Receptor alpha (THRa1), THRA (gene 7067) (UniProt P10827); experiment: ATG_THRa1_TRANS: Attagene TRANS-FACTORIAL HepG2 Assay for human Thyroid Receptor alpha (THRa1) (AID 2283014; active = hit-call score of the fitted dose curve at least 0.9, where 1 is the maximum)
In short: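 Transcripts from GAL4-UAS-driven reporters, measured after 24 h compound exposure by RT-PCR plus capillary electrophoresis of 6-FAM-labeled fragments, were fitted for gain of signal relative to DMSO. Cells: transiently transfected HepG2 expressing NR-Gal4 chimeras.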

[18] = read-out: Monocyte Chemoattractant Protein-1 (MCP1), CCL2 (gene 6347); experiment: BSK_3C_MCP1: BioMAP Diversity Plus: 3C Assay for Monocyte Chemoattractant Protein-1 (MCP1) Biomarker Activity (AID 2283017); details: primary human endothelial cells (HUVEC); actives raise or lower the signal
In short: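 MCP-1 was measured by ELISA 24 h after dosing in primary HUVEC 3C cultures and fitted in both directions relative to DMSO; cytotoxicity was checked by SRB total-protein staining in parallel wells.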

[19] = BSK_3C_Vis: BioMAP Diversity Plus: 3C Assay for Morphology Visualization (AID 2283025); details: primary human endothelial cells (HUVEC);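 note: fitted both ways so gain or loss versus DMSO counts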;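 for AC50: light microscopy image of cell morphology used as background control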
In short: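 Human umbilical vein endothelial cell morphology was inspected by light microscopy 24 h after chemical dosing; scored bidirectionally relative to DMSO.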

[20] = BSK_BE3C_SRB: Viability Assessment in the BioMAP Diversity Plus: BE3C Assay (AID 2283028); details: primary human bronchial epithelial cells
In short: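 Cytotoxicity read-out: SRB (0.1%) staining of TCA-fixed (10%) human lung bronchial epithelial cells, absorbance 560 nm, 24 h post-dosing. Curves fitted both directions relative to DMSO.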

Measured: AC50

Sequence of E-selectin (Homo sapiens) (P16581 whole entry, looked up): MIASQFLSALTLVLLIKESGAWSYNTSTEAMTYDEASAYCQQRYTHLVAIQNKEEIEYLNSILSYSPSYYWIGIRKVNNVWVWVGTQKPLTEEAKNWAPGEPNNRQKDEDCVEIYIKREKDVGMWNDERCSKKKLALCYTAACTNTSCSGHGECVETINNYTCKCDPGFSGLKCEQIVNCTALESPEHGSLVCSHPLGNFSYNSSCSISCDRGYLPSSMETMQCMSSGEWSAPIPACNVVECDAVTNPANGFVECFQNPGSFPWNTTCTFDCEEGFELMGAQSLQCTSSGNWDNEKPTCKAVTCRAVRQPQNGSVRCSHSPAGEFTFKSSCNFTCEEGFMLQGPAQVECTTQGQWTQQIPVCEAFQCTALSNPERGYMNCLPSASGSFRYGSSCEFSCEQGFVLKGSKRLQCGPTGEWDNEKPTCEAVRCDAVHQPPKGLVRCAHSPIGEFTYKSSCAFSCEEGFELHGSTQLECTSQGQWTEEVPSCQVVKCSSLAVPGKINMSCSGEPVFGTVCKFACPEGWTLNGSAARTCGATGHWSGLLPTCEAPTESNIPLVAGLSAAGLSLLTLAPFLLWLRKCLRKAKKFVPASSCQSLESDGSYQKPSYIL
Sequence of human RAR-related Orphan Receptor beta (RORb), RORB (gene 6096) (Q92753 whole entry, looked up, the tested form may be a part): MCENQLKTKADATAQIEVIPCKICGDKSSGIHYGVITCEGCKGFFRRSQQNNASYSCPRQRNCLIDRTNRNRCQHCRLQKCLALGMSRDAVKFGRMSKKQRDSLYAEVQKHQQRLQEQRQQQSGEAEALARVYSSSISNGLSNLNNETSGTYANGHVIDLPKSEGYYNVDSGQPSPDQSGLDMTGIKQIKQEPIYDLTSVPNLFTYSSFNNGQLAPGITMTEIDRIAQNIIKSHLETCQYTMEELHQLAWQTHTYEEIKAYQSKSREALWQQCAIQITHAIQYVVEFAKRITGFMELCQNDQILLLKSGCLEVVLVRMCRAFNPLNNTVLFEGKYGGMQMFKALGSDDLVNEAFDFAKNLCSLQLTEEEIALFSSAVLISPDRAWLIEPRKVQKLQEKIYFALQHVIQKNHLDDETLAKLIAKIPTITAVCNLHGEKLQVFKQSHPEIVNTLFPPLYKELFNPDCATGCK
Sequence of human RAR-related Orphan Receptor gamma (RORg), RORC (gene 6097) (P51449 whole entry, looked up, the tested form may be a part): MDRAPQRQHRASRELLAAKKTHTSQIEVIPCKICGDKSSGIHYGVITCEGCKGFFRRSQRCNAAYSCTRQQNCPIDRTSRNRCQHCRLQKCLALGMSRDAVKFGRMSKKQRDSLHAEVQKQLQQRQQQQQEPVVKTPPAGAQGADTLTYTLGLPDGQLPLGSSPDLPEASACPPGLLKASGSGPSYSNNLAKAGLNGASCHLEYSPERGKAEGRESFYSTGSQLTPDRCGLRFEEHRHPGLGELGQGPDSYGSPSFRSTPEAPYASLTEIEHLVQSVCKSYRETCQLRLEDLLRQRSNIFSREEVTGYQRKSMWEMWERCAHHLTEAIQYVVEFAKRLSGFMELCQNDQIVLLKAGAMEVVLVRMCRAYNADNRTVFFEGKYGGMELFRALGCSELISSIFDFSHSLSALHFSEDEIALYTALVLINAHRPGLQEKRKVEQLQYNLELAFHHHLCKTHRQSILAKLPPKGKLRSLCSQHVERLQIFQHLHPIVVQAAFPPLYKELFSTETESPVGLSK
Sequence of Retinoic acid receptor RXR-alpha (Homo sapiens) (P19793 whole entry, looked up, the tested form may be a part): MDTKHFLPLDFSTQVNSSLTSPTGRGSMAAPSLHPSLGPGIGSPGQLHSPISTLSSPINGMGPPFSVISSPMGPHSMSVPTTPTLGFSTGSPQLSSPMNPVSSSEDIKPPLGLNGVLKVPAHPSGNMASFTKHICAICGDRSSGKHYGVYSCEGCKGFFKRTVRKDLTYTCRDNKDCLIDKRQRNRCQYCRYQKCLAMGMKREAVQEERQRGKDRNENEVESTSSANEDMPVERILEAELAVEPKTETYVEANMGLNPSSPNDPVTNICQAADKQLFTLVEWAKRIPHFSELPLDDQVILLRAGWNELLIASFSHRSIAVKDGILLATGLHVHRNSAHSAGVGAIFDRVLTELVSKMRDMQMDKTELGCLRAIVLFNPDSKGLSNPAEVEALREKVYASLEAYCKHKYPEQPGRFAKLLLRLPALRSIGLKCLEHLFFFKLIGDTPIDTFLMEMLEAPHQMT
Sequence of human Vitamin D Receptor (VDR), VDR (gene 7421) (P11473 whole entry, looked up, the tested form may be a part): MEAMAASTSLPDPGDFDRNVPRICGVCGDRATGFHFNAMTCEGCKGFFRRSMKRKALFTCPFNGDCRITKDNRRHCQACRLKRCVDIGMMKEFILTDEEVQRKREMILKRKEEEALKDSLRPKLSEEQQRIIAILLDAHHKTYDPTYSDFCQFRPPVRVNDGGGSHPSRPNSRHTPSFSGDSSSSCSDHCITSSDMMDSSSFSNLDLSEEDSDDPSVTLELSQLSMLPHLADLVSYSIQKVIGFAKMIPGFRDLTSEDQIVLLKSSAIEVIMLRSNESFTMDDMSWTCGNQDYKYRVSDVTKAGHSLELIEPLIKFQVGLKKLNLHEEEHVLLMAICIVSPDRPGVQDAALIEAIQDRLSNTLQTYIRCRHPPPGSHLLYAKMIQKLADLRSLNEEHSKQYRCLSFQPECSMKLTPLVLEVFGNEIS
Sequence of human Retinoid X Receptor beta (RXRb), RXRB (gene 6257) (P28702 whole entry, looked up, the tested form may be a part): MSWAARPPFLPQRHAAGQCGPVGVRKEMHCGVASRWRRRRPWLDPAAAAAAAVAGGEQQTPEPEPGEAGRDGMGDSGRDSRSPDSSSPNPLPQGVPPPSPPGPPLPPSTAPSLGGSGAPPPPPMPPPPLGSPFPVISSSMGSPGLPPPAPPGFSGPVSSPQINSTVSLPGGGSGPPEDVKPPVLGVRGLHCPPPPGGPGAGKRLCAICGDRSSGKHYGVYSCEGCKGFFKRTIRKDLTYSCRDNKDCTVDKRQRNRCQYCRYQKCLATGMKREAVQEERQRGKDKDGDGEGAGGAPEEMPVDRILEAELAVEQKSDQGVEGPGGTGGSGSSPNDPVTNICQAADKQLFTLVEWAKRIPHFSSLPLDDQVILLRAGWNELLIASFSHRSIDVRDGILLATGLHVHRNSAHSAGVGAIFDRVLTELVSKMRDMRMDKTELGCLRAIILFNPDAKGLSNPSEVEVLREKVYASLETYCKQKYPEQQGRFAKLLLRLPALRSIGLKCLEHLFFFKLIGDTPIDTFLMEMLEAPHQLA
Sequence of human Thyroid Receptor alpha (THRa1), THRA (gene 7067) (P10827 whole entry, looked up, the tested form may be a part): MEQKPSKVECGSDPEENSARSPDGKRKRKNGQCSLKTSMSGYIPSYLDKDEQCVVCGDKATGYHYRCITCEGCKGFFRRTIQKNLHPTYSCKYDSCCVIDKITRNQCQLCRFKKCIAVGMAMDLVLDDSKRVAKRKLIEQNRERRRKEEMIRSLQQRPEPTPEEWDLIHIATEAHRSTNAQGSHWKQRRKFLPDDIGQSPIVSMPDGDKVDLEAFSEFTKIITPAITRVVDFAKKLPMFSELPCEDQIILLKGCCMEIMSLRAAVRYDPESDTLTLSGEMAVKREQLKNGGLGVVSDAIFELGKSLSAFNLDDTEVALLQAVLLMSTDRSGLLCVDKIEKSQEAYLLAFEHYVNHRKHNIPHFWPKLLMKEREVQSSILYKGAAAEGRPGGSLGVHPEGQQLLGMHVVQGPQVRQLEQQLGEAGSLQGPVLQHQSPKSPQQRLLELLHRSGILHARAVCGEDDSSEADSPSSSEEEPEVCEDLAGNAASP

CCCCCCCCC(F)(F)C(F)(F)C(F)(F)C(F)(F)C(F)(F)C(F)(F)F
active: [3] 21.2 µM
not listed: [15] | [16] | [17] | [18] | [19] | [20]
inactive: all other assays above

C=C(C)C(=O)OCC(F)(F)C(F)(F)C(F)(F)C(F)(F)C(F)(F)C(F)(F)C(F)(F)F
inactive: [15] | [4] | [6] | [7] | [8] | [9] | [16] | [10] | [11] | [12] | [13] | [14]
active: [11] 3.2 µM

NC(=O)C(F)(F)C(F)(F)C(F)(F)C(F)(F)F
inactive: [15] | [4] | [6] | [7] | [8] | [9] | [10] | [11] | [12] | [13] | [14]
active: [14] 38.8 µM

CCC(=O)OCCc1ccccc1
inactive: [15] | [2] | [17]

CCO[Si](CCC(F)(F)C(F)(F)C(F)(F)C(F)(F)C(F)(F)C(F)(F)F)(OCC)OCC
active: [14] 0.638 µM
inactive: [1] | [2] | [17] | [4] | [5] | [18] | [6] | [7] | [8] | [9] | [10] | [11] | [12] | [13] | [14]

C(=C(c1ccccc1)c1ccccc1)c1ccccc1
active: [3] 6.11 µM
inactive: [15] | [2] | [17] | [16]

Nc1ccc(S(=O)(=O)Nc2nccs2)cc1
inactive: [15] | [3]

CCCCC(CC)COP(=O)(O)OCC(CC)CCCC (stereo not drawn)
inactive: [15] | [4] | [5] | [18] | [6] | [7] | [8] | [9] | [16] | [10] | [11] | [12] | [13] | [14]
active: [10] 27.7 µM

CCCCCC=O
inactive: [15] | [2] | [17]

O=S(=O)(O)c1ccc2ccccc2c1
inactive: [15] | [2] | [17] | [16]

O=C(O)C(F)(OC(F)(F)C(F)(OC(F)(F)C(F)(F)C(F)(F)F)C(F)(F)F)C(F)(F)F (stereo not drawn)
not listed: [1] | [3] | [5] | [16] | [17] | [18] | [19] | [20]
inactive: all other assays above

CCN(CC)c1ccc2c(C)cc(=O)oc2c1
active: [7] 31.3 µM | [19] 37.5 µM
not listed: [3] | [15] | [16]
inactive: all other assays above

CCc1c(Br)c(Br)c(Br)c(Br)c1Br
not listed: [1] | [3] | [20]
inactive: all other assays above

OCC(F)(F)C(F)(F)C(F)(F)F
not listed: [1] | [3] | [16] | [19]
inactive: all other assays above

C=CC(F)(F)C(F)(F)C(F)(F)C(F)(F)C(F)(F)C(F)(F)C(F)(F)C(F)(F)F
not listed: [1] | [3] | [16] | [17] | [19]
inactive: all other assays above

O=C(C=Cc1ccccc1)OCC=Cc1ccccc1
inactive: [15] | [2] | [17]

CCCCNc1ccccc1
not listed: [1] | [2] | [5] | [16] | [18]
inactive: all other assays above

O=C(OCCOCCOCCOC(=O)c1ccccc1)c1ccccc1
inactive: [1] | [3]

CCCCCCOC(=O)c1ccccc1
inactive: [2] | [17] | [16]

CC(C)=CCCC(C)CCOC(=O)C(C)C (stereo not drawn)
inactive: [1] | [17] | [16]

CC(CCl)OP(=O)(OC(C)CCl)OC(C)CCl (stereo not drawn)
not listed: [1] | [3] | [15] | [16] | [17] | [18] | [20]
inactive: all other assays above
